Composite z-score and z-score data for six compounds are collected here from PubChem BioAssay.

SMILES strings stand for the structures. Calls of active or inactive are those of the source.

In assay [1] the test system is Plasmodium falciparum Sir2 (PF13_0152, Sir2A). Briefly: Plasmodium falciparum Sir2A binding compounds – biochemical, small-molecule microarray, 635 nm fluorescence, primary screen (AID 1098).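 Further: score merges spot fluorescence intensity with its signal-to-noise ratio.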 The conditions noted are these: fluorescence 635 nm, higher = more signal.
Assay [2] is described as follows: probe aDKK1 binding to arrayed compounds – biochemical, biotinylated probe, 635/667 nm fluorescence, primary screen (AID 1099).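 Further: score merges 667nm spot fluorescence with signal to noise across triplicate slides.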 The following applies: small-molecule microarray, higher = more signal.
The nature of assay [3]: probe aCHRDL2 binding to arrayed compounds – biochemical, biotinylated probe, 635/667 nm fluorescence, primary screen (AID 1100). The conditions noted are these: small-molecule microarray, higher = more signal.
Assay [4] in a line: change in splice reporter luminescence, either direction, cell-based, HEK293, spliceosome inhibition project, primary screen (AID 1101).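 Further: HEK293 cells carrying a splicing-competent luciferase reporter gene; test concentration not given here.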 The following applies: HEK293 splicing luciferase reporter, 24 h, higher = more signal, called active from +8 up or from −8 down. A general note: Reporter assays use an easily measured gene product as a stand-in for the process of interest.
For assay [5], the target named is Fibroblast growth factor 10 (Homo sapiens) (UniProt O15520). Briefly: compounds binding fibroblast growth factor 10 – biochemical, small-molecule microarray, 635 nm fluorescence, primary screen (AID 1102). The following applies: FGF10 binding, fluorescence 635 nm, higher = more signal.
Chain of Fibroblast growth factor 10 (Homo sapiens) (O15520 whole entry, looked up): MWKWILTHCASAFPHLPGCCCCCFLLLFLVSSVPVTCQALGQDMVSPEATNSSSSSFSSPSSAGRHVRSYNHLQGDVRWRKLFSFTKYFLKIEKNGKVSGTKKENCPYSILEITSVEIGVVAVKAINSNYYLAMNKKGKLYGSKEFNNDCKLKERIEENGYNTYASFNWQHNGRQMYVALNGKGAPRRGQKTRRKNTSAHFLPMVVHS
Assay [6] concerns glycogen synthase kinase-3 (GSK3A per assay name; protocol says GSK3B). Briefly: compounds binding glycogen synthase kinase-3 – biochemical, small-molecule microarray, 635 nm fluorescence, GSK3A, primary screen (AID 1103). Further: the record names both GSK3A and GSK3B. The following applies: fluorescence 635 nm, higher = more signal.
Assay [7] has as its target Epidermal growth factor receptor (Homo sapiens) (UniProt P00533). As to the kind of experiment: compounds binding epidermal growth factor receptor – biochemical, small-molecule microarray, 635 nm fluorescence, primary screen (AID 1104).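 Further: score merges 667 nm emission intensity with spot signal to noise over triplicate slides.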 The conditions noted are these: EGFR binding, higher = more signal.
Assay [8] has as its target Follistatin-related protein 3 (Homo sapiens) (UniProt O95633). Briefly: compounds binding follistatin-related protein 3 – biochemical, small-molecule microarray, 635 nm fluorescence, primary screen (AID 1105).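 Further: score merges emission near 667 nm and signal to noise per printed spot across three slides.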 The following applies: FSTL3 binding, higher = more signal.
The target of assay [9] is Dickkopf-related protein 1 (Homo sapiens) (UniProt O94907). As to the kind of experiment: small molecules binding DKK1 protein – biochemical, small-molecule microarray, 635 nm fluorescence scan, primary screen (AID 1106).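 Further: score merges emission near 667 nm with signal to noise over three replicate slides.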 The conditions noted are these: higher = more signal.
Chain of Dickkopf-related protein 1 (Homo sapiens) (O94907 whole entry, looked up): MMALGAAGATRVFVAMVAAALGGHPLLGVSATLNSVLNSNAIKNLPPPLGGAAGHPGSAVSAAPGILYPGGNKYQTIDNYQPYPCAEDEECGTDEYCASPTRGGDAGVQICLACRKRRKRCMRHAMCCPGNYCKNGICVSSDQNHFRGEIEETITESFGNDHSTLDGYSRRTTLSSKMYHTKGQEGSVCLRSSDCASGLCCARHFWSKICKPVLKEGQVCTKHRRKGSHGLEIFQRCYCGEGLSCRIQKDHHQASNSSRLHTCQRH
The subject of assay [10] is Inhibin beta A chain (activin A). As to the kind of experiment: small molecules binding activin A – biochemical, small-molecule microarray, 635 nm fluorescence scan, primary screen (AID 1107).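 Further: mouse activin A protein probed at 4.33 µg/mL on printed slides; score merges bound-protein fluorescence near 667 nm with spot signal-to-noise.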 The conditions noted are these: INHBA, higher = more signal.
In assay [11] the test system is Human papillomavirus type 1a protein E7 (residues 44-93). Briefly: small molecules binding HPV E7 44-93 – biochemical, small-molecule microarray, residues 44-93, 635 nm fluorescence, primary screen (AID 1108).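 Further: E7 fragment applied at 1 µg/mL in TBST for 1 h at 4 C; score combines spot fluorescence with its signal to noise ratio.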 The following applies: fluorescence 635 nm, higher = more signal.
The nature of assay [12]: hepatitis C replication reporter changes, two-sided – Huh7 cells, luciferase reporter, HCV replication inhibitor project, primary screen (AID 1109).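 Further: huh7 hepatoma cells harbouring a luciferase neomycin HCV replicon reporter; luciferase luminescence as measure of HCV replicon replication; test concentration not given here.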 The following applies: Huh7 HCV replicon luciferase reporter, 48 h; higher = more signal.
Assay [13] has as its target Left-right determination factor 2 (Homo sapiens) (UniProt O00292). Briefly: small molecules binding LEFTY2 protein – biochemical, small-molecule microarray, 635 nm fluorescence scan, primary screen (AID 1110). The following applies: higher = more signal.
For assay [14], the target named is Calmodulin-1 (Homo sapiens) (UniProt P0DP23). Briefly: small molecules binding calmodulin-1 with EGTA – biochemical, small-molecule microarray, Cy5-labelled CALM1, profiling panel (AID 1111).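 Further: labelled calmodulin applied in Tris saline Tween buffer holding calcium plus EGTA and DTT.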 The conditions noted are these: Cy5-CALM1 binding fluorescence, higher = more signal.
The target is the same in assay [15]. As to the kind of experiment: small molecules binding Ca-loaded calmodulin-1 – biochemical, small-molecule microarray, Cy5-labelled CALM1, plus calcium, artefact control for SMM control-protein annotation, profiling panel (AID 1112).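 Further: score merges spot fluorescence with signal to noise from triplicate slides.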 The following applies: Cy5-CALM1 binding fluorescence, higher = more signal.
Assay [16] can be described thus: probe aWnt5a binding to arrayed compounds – biochemical, biotinylated probe, 635/667 nm fluorescence, primary screen (AID 1113).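 Further: score merges 667 nm fluorescence intensity with signal-to-noise per printed feature.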 The following applies: small-molecule microarray, higher = more signal.
Assay [17] is described as follows: probe aShh binding to arrayed compounds – biochemical, biotinylated probe, 635/667 nm fluorescence, primary screen (AID 1114).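 Further: probe is biotin-labelled aShh protein from a stem cell growth factor screen; measures binding of labelled protein to compounds printed on the slide; score merges feature fluorescence at 667 nm with signal-to-noise.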 The conditions noted are these: small-molecule microarray, higher = more signal.
The nature of assay [18]: probe aNog binding to arrayed compounds – biochemical, biotinylated probe, 635/667 nm fluorescence, primary screen (AID 1115).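 Further: probe is biotinylated aNog protein used at 0.15 µg/mL for 1 h at 4 C; z-score combines 667 nm fluorescence of each spot with its signal to noise.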 The following applies: small-molecule microarray, higher = more signal.
For assay [19], the target named is Torsin-1A-interacting protein 1 (Homo sapiens) (UniProt Q5JTV8). As to the kind of experiment: compound microarray binding of lysate hLAP1 – cell lysate, small-molecule microarray, COS7 lysate, 635/667 nm fluorescence, primary screen (AID 1116). The conditions noted are these: 635 nm fluorescence, higher = more signal.
Chain of Torsin-1A-interacting protein 1 (Homo sapiens) (Q5JTV8 whole entry, looked up): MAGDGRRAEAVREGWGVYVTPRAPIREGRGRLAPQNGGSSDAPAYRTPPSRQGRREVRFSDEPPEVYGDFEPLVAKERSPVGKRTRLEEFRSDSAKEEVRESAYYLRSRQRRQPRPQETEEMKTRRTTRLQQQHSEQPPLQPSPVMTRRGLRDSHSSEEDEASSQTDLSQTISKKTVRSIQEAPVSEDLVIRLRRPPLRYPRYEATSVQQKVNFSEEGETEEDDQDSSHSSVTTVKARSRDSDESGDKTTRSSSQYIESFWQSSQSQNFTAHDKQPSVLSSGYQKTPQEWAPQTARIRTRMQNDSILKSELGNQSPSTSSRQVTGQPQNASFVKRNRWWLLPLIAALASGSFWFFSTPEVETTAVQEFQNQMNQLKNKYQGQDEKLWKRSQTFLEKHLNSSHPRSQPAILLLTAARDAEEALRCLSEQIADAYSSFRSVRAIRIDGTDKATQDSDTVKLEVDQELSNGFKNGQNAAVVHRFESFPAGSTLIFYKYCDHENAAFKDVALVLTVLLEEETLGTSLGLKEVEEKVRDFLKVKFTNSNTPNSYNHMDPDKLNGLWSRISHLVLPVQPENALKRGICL
For assay [20], the target named is Alpha-bungarotoxin (Bungarus multicinctus) (UniProt P60615). As to the kind of experiment: compounds binding labelled alpha-BTX control protein – biochemical, small-molecule microarray, Alexa647 label, 635/667 nm fluorescence, artefact control for SMM control protein annotation, profiling panel (AID 1117). The following applies: alpha-BTX-A647 binding fluorescence, higher = more signal.
Chain of Alpha-bungarotoxin (Bungarus multicinctus) (P60615 whole entry, looked up): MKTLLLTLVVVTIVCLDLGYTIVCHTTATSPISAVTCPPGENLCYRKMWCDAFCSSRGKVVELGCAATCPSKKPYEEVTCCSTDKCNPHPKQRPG

Chain of Left-right determination factor 2 (Homo sapiens) (O00292 whole entry, looked up): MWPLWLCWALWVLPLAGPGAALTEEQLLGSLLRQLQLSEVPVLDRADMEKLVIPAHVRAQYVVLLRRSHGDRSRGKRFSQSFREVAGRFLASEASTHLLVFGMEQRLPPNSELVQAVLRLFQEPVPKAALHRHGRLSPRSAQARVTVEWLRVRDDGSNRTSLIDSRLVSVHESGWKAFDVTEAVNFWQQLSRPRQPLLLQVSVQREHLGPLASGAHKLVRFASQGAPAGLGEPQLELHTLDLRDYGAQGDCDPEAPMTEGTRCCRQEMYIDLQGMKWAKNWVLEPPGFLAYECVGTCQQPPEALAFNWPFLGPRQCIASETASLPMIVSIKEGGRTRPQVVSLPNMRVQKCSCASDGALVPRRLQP
Chain of Epidermal growth factor receptor (Homo sapiens) (P00533 whole entry, looked up): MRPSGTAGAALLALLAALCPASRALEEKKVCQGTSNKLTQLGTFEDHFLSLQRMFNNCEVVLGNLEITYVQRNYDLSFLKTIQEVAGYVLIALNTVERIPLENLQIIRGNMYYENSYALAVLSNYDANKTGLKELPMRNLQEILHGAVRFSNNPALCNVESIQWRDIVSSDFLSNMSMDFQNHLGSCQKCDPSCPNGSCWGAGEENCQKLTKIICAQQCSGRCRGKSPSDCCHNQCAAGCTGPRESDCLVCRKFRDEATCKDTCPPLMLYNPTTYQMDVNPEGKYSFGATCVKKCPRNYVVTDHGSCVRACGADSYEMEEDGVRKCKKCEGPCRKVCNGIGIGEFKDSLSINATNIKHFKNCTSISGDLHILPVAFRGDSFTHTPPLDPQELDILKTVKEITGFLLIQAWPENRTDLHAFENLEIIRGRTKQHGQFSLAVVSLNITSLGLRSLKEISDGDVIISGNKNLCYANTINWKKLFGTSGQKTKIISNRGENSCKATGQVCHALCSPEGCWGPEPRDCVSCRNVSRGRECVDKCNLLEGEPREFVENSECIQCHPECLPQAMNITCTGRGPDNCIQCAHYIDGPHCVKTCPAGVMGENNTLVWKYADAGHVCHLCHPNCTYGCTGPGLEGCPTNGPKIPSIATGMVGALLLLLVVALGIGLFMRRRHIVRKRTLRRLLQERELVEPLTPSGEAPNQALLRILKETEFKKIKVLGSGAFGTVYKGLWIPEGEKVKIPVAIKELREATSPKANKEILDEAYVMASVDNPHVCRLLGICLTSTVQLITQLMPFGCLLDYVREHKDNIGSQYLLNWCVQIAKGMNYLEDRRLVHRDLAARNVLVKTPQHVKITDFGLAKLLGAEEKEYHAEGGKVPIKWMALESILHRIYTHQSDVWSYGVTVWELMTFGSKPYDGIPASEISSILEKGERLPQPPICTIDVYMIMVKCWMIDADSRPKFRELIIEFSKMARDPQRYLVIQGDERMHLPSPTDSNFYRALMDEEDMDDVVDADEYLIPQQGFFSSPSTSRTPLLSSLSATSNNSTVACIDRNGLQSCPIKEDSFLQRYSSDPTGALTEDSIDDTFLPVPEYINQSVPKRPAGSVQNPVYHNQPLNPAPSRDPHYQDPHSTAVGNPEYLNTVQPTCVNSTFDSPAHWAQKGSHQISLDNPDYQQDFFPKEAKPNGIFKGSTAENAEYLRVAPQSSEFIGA
Chain of Follistatin-related protein 3 (Homo sapiens) (O95633 whole entry, looked up): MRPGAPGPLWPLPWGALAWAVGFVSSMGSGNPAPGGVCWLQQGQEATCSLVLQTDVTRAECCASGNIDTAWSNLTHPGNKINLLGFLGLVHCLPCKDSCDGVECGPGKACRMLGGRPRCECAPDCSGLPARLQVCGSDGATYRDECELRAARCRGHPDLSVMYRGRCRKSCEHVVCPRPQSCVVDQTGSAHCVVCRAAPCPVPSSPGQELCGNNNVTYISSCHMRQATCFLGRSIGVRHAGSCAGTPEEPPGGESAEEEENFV

For `CCOC(=O)[C@H](Cc1ccccc1)NC(=O)CCC1CC(OC(=O)NCc2ccc3c(c2)OCO3)CC2(CCCC(COC(=O)NCC(c3ccccc3)c3ccccc3)O2)O1` (stereo not given in full), the composite z-score was 1.06 in assay [1]; -0.0362 in [2]; -0.481 in [3]; 0.525 in [5]; 1.23 in assay [6]; 0.251 in assay [7]. In addition, the composite z-score in assay [8] is 0.929; in assay [9], 0.377; in assay [10], -0.0374; in assay [11], 1.39; in [13] it was 0.45; in assay [14], -0.198. Further, the composite z-score in assay [15] is -0.0205; in assay [16], -0.175; in assay [17], 0.0723; in assay [18], -0.233; in [19], 0.313; in assay [20] it was 0.363. Besides, the z-score in assay [4] is -1.45 (inactive); in assay [12], 0.529.
Regarding `COC(=O)CC1OC1[C@H](C)[C@@H](OC)C(C)C` (stereo not given in full), the composite z-score was 0.505 in assay [1]; -0.0977 in assay [2]; -0.111 in [3]; 0.142 in assay [5]; -0.792 in assay [6]; 0.335 in [7]. The composite z-score was 0.0479 in assay [8]; 0.82 in [9]; 1.32 in assay [10]; -0.792 in assay [11]; 0.389 in assay [13]; -0.723 in [14]. The composite z-score in [15] is -1.26; in assay [16] it was -0.1; in assay [17] it was -0.147; in assay [18], -0.487; in assay [19], 0.601; in assay [20], 0.93. The z-score in [4] is 0.743 (inactive); in assay [12], -0.0397.
Take `COc1ccc([Si](C)(C)[C@@H]2[C@@H](CCO)O[C@]3(C(=O)N(Cc4ccc(NC(C)=O)cc4)c4ccccc43)[C@H]2C)cc1`: the composite z-score in [1] was 1.23; in assay [2], -0.173; in [3], 0.0018; in assay [5], 0.779; in assay [6], 1.28; in [7], 1.28. In addition, the composite z-score is 0.951 in [8]; -0.0026 in assay [9]; 0.387 in [10]; 1.43 in assay [11]; 0.621 in assay [13]; 1.07 in [14]. For the same compound, the composite z-score in assay [15] was 0.521; in assay [16], 0.0136; in assay [17] it was 0.441; in [18], 0.715; in assay [19], 0.802; in [20], 1.21. For the same compound, the z-score was -2.27 (inactive) in assay [4] and -5.21 in assay [12].
In the case of `CC(=O)OC[C@H]1O[C@@H](ON=C(C)CCN2CCc3nc(-c4ccccc4)c(-c4ccccc4)cc3C2)[C@H](OC(C)=O)[C@@H](OC(C)=O)[C@@H]1OC(C)=O`, the composite z-score in assay [1] was 0.625; in [2] it was -0.119; in [3], -0.413; in assay [5], 0.917; in assay [6], 1.22; in assay [7], 0.525. The composite z-score is 0.979 in assay [8]; 0.525 in assay [9]; -0.0877 in [10]; 1.32 in assay [11]; 0.687 in assay [13]; 0.328 in assay [14]. Moreover, the composite z-score was -0.697 in [15]; 0.0215 in [16]; -0.0362 in [17]; -0.295 in assay [18]; 0.358 in assay [19]; 0.74 in [20]. For the same compound, the z-score was 0.522 (inactive) in assay [4] and -2.07 in assay [12].
In the case of `CC(C)[Si]1(C(C)C)O[C@@H](c2ccccc2)c2cc(C3CC3)nc(-c3ccccc3)c21`, the composite z-score in assay [1] is -0.792; in assay [2], -0.276; in assay [3] it was -0.0652; in [5], -0.0733; in assay [6], -0.248; in assay [7] it was -0.337. The composite z-score in [8] is -0.349; in assay [9], -0.568; in assay [10] it was -1.07; in assay [11], 0.503; in assay [13], -0.953; in assay [14], -0.0471. The composite z-score in assay [15] was -0.239; in assay [16], -0.126; in [17], -0.221; in assay [18] it was -0.368; in assay [19] it was -0.509; in assay [20], 0.181. Also, the z-score in assay [4] is -0.613 (inactive); in assay [12], -0.587.
Turning to `O=C1C[C@@H](O)[C@@H](O)[C@@H]2[C@@H]3C(=O)N(Cc4ccc5c(c4)OCO5)C(=O)[C@@H]3CC[C@@H]12`, the composite z-score in assay [1] was 0.27; in [2] it was -0.159; in assay [3] it was -0.562; in [5], 0.715; in assay [6], 0.45; in assay [7], 0.428. Moreover, the composite z-score in assay [8] was 0.675; in assay [9], 0.78; in [10], 0.365; in assay [11], -0.0301; in assay [13], 0.796; in [14], -0.504. Also, the composite z-score was -0.56 in [15]; -0.0405 in [16]; 0.0278 in assay [17]; -0.239 in assay [18]; 0.441 in [19]; 0.0541 in [20]. In addition, the results for the z-score in [4] and in assay [12] were 0.706 (inactive) and -0.644, respectively.
